Laboratory results as given in the supplement of paper PMC4466140.

Target: CaNbp2
Assay: SPOT peptide array binding signal intensity (averaged, normalized) (arbitrary units (background-subtracted, floor 0; scale differs between SH3 domains)); higher = stronger binding of the SH3 domain to the peptide
Procedure: (§1)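 GST-tagged SH3 domains from S. cerevisiae (Sc), A. gossypii (Ag), C. albicans (Ca) and S. pombe (Sp) were incubated at 10 ug/ml overnight at 4 C on cellulose SPOT membranes carrying 292 synthetic 15-mer peptides mined from the S. cerevisiae proteome (cysteines replaced by serines). Binding was detected with anti-GST antibody, HRP secondary and chemiluminescence, quantified with Genespotter, and reported as normalized spot intensities averaged over biological replicates.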

Binder | SPOT peptide array binding signal intensity
RRSKSLPITPKSIFN | 128
PKMLPIPSKPTLFDL | 303

Target: CaRvs167
Assay: as above
Procedure: as §1

Binder | SPOT peptide array binding signal intensity
RRSKSLPITPKSIFN | 2.33
PKMLPIPSKPTLFDL | 47

Target: CaRvs167-3
Assay: as above
Procedure: as §1

Binder | SPOT peptide array binding signal intensity
RRSKSLPITPKSIFN | 8.25
PKMLPIPSKPTLFDL | ≤ 0

Target: CaSho1
Assay: as above
Procedure: as §1

Binder | SPOT peptide array binding signal intensity
RRSKSLPITPKSIFN | 353
PKMLPIPSKPTLFDL | 1680

Target: CaSla1-D1-D2
Assay: as above
Procedure: as §1

Binder | SPOT peptide array binding signal intensity
RRSKSLPITPKSIFN | 1140
PKMLPIPSKPTLFDL | 188

Target: CaSla1-D3
Assay: as above
Procedure: as §1

Binder | SPOT peptide array binding signal intensity
RRSKSLPITPKSIFN | 0.5
PKMLPIPSKPTLFDL | 116

Target: ScAbp1
Assay: as above
Procedure: as §1

Binder | SPOT peptide array binding signal intensity
RRSKSLPITPKSIFN | 84
PKMLPIPSKPTLFDL | 14

Target: ScBbc1
Assay: as above
Procedure: as §1

Binder | SPOT peptide array binding signal intensity
RRSKSLPITPKSIFN | 11
PKMLPIPSKPTLFDL | 0.5

Target: ScBem1-D1
Assay: as above
Procedure: as §1

Binder | SPOT peptide array binding signal intensity
RRSKSLPITPKSIFN | 88
PKMLPIPSKPTLFDL | ≤ 0

Target: ScBzz1-D1
Assay: as above
Procedure: as §1

Binder | SPOT peptide array binding signal intensity
RRSKSLPITPKSIFN | 31
PKMLPIPSKPTLFDL | 9

Target: ScBzz1-D2
Assay: as above
Procedure: as §1

Binder | SPOT peptide array binding signal intensity
RRSKSLPITPKSIFN | 12.5
PKMLPIPSKPTLFDL | 22

Target: ScCyk3
Assay: as above
Procedure: as §1

Binder | SPOT peptide array binding signal intensity
RRSKSLPITPKSIFN | 54
PKMLPIPSKPTLFDL | 3

Target: ScFus1
Assay: as above
Procedure: as §1

Binder | SPOT peptide array binding signal intensity
RRSKSLPITPKSIFN | 47.5
PKMLPIPSKPTLFDL | 405

Target: ScHof1
Assay: as above
Procedure: as §1

Binder | SPOT peptide array binding signal intensity
RRSKSLPITPKSIFN | ≤ 0
PKMLPIPSKPTLFDL | ≤ 0

Target: ScHse1
Assay: as above
Procedure: as §1

Binder | SPOT peptide array binding signal intensity
RRSKSLPITPKSIFN | 420
PKMLPIPSKPTLFDL | 73.5

Target: ScLsb1
Assay: as above
Procedure: as §1

Binder | SPOT peptide array binding signal intensity
RRSKSLPITPKSIFN | 2.5
PKMLPIPSKPTLFDL | 11.5

Target: ScLsb2
Assay: as above
Procedure: as §1

Binder | SPOT peptide array binding signal intensity
RRSKSLPITPKSIFN | 1
PKMLPIPSKPTLFDL | ≤ 0

Target: ScLsb3
Assay: as above
Procedure: as §1

Binder | SPOT peptide array binding signal intensity
RRSKSLPITPKSIFN | ≤ 0
PKMLPIPSKPTLFDL | 172

Target: ScLsb4
Assay: as above
Procedure: as §1

Binder | SPOT peptide array binding signal intensity
RRSKSLPITPKSIFN | 8
PKMLPIPSKPTLFDL | 80

Target: ScMyo3
Assay: as above
Procedure: as §1

Binder | SPOT peptide array binding signal intensity
RRSKSLPITPKSIFN | 8.5
PKMLPIPSKPTLFDL | 0.5

Target: ScMyo5
Assay: as above
Procedure: as §1

Binder | SPOT peptide array binding signal intensity
RRSKSLPITPKSIFN | 2
PKMLPIPSKPTLFDL | 2

Target: ScNbp2
Assay: as above
Procedure: as §1

Binder | SPOT peptide array binding signal intensity
RRSKSLPITPKSIFN | 47
PKMLPIPSKPTLFDL | 240

Target: ScPex13
Assay: as above
Procedure: as §1

Binder | SPOT peptide array binding signal intensity
RRSKSLPITPKSIFN | ≤ 0
PKMLPIPSKPTLFDL | 229

Target: ScRvs167
Assay: as above
Procedure: as §1

Binder | SPOT peptide array binding signal intensity
RRSKSLPITPKSIFN | 0.333
PKMLPIPSKPTLFDL | 30.5

Target: ScSho1
Assay: as above
Procedure: as §1

Binder | SPOT peptide array binding signal intensity
RRSKSLPITPKSIFN | 4000
PKMLPIPSKPTLFDL | 673

Target: ScSla1-D1-D2
Assay: as above
Procedure: as §1

Binder | SPOT peptide array binding signal intensity
RRSKSLPITPKSIFN | 2340
PKMLPIPSKPTLFDL | 179

Target: ScSla1-D3
Assay: as above
Procedure: as §1

Binder | SPOT peptide array binding signal intensity
RRSKSLPITPKSIFN | 54
PKMLPIPSKPTLFDL | 374

Target: SpAbp1-D1
Assay: as above
Procedure: as §1

Binder | SPOT peptide array binding signal intensity
RRSKSLPITPKSIFN | 205
PKMLPIPSKPTLFDL | 286

Target: SpBbc1
Assay: as above
Procedure: as §1

Binder | SPOT peptide array binding signal intensity
RRSKSLPITPKSIFN | 1.5
PKMLPIPSKPTLFDL | 0.5

Target: SpBzz1-D1
Assay: as above
Procedure: as §1

Binder | SPOT peptide array binding signal intensity
RRSKSLPITPKSIFN | 204
PKMLPIPSKPTLFDL | 426

Target: SpBzz1-D2
Assay: as above
Procedure: as §1

Binder | SPOT peptide array binding signal intensity
RRSKSLPITPKSIFN | ≤ 0
PKMLPIPSKPTLFDL | 20.5

Target: SpCyk3
Assay: as above
Procedure: as §1

Binder | SPOT peptide array binding signal intensity
RRSKSLPITPKSIFN | 3
PKMLPIPSKPTLFDL | ≤ 0

Target: SpHof1
Assay: as above
Procedure: as §1

Binder | SPOT peptide array binding signal intensity
RRSKSLPITPKSIFN | 2190
PKMLPIPSKPTLFDL | 154

Target: SpHof1-2
Assay: as above
Procedure: as §1

Binder | SPOT peptide array binding signal intensity
RRSKSLPITPKSIFN | 1340
PKMLPIPSKPTLFDL | 410

Target: SpHof1-3
Assay: as above
Procedure: as §1

Binder | SPOT peptide array binding signal intensity
RRSKSLPITPKSIFN | 1120
PKMLPIPSKPTLFDL | 433

Target: SpHse1
Assay: as above
Procedure: as §1

Binder | SPOT peptide array binding signal intensity
RRSKSLPITPKSIFN | 216
PKMLPIPSKPTLFDL | 136

Target: SpLsb1
Assay: as above
Procedure: as §1

Binder | SPOT peptide array binding signal intensity
RRSKSLPITPKSIFN | ≤ 0
PKMLPIPSKPTLFDL | 15.5

Target: SpLsb4
Assay: as above
Procedure: as §1

Binder | SPOT peptide array binding signal intensity
RRSKSLPITPKSIFN | 64.5
PKMLPIPSKPTLFDL | 402

Target: SpMyo1
Assay: as above
Procedure: as §1

Binder | SPOT peptide array binding signal intensity
RRSKSLPITPKSIFN | 24.8
PKMLPIPSKPTLFDL | 82

Target: SpNbp2
Assay: as above
Procedure: as §1

Binder | SPOT peptide array binding signal intensity
RRSKSLPITPKSIFN | 39.5
PKMLPIPSKPTLFDL | 55.5

Target: SpPex13
Assay: as above
Procedure: as §1

Binder | SPOT peptide array binding signal intensity
RRSKSLPITPKSIFN | 5
PKMLPIPSKPTLFDL | 39.5

Target: SpRvs167
Assay: as above
Procedure: as §1

Binder | SPOT peptide array binding signal intensity
RRSKSLPITPKSIFN | 4.33
PKMLPIPSKPTLFDL | 45.3

Target: SpSla1-D1-D2
Assay: as above
Procedure: as §1

Binder | SPOT peptide array binding signal intensity
RRSKSLPITPKSIFN | 1130
PKMLPIPSKPTLFDL | 12

Target: SpSla1-D3
Assay: as above
Procedure: as §1

Binder | SPOT peptide array binding signal intensity
RRSKSLPITPKSIFN | ≤ 0
PKMLPIPSKPTLFDL | 132

Target: AgAbp1
Assay: as above
Procedure: as §1

Binder | SPOT peptide array binding signal intensity
PKMLPIPSKPTLFDL | 47

Target: AgBbc1
Assay: as above
Procedure: as §1

Binder | SPOT peptide array binding signal intensity
PKMLPIPSKPTLFDL | 7.5

Target: AgBem1-D1
Assay: as above
Procedure: as §1

Binder | SPOT peptide array binding signal intensity
PKMLPIPSKPTLFDL | 490

Target: AgBzz1-D1
Assay: as above
Procedure: as §1

Binder | SPOT peptide array binding signal intensity
PKMLPIPSKPTLFDL | 24

Target: AgBzz1-D2
Assay: as above
Procedure: as §1

Binder | SPOT peptide array binding signal intensity
PKMLPIPSKPTLFDL | ≤ 0

Target: AgCyk3
Assay: as above
Procedure: as §1

Binder | SPOT peptide array binding signal intensity
PKMLPIPSKPTLFDL | ≤ 0

Target: AgFus1
Assay: as above
Procedure: as §1

Binder | SPOT peptide array binding signal intensity
PKMLPIPSKPTLFDL | 212

Target: AgHof1
Assay: as above
Procedure: as §1

Binder | SPOT peptide array binding signal intensity
PKMLPIPSKPTLFDL | 6

Target: AgHse1
Assay: as above
Procedure: as §1

Binder | SPOT peptide array binding signal intensity
PKMLPIPSKPTLFDL | 106

Target: AgLsb1
Assay: as above
Procedure: as §1

Binder | SPOT peptide array binding signal intensity
PKMLPIPSKPTLFDL | 2

Target: AgLsb4
Assay: as above
Procedure: as §1

Binder | SPOT peptide array binding signal intensity
PKMLPIPSKPTLFDL | 18.5

Target: AgMyo5
Assay: as above
Procedure: as §1

Binder | SPOT peptide array binding signal intensity
PKMLPIPSKPTLFDL | 3.25

Target: AgNbp2
Assay: as above
Procedure: as §1

Binder | SPOT peptide array binding signal intensity
PKMLPIPSKPTLFDL | 91

Target: AgRvs167
Assay: as above
Procedure: as §1

Binder | SPOT peptide array binding signal intensity
PKMLPIPSKPTLFDL | 3.33

Target: AgSho1
Assay: as above
Procedure: as §1

Binder | SPOT peptide array binding signal intensity
PKMLPIPSKPTLFDL | 776

Target: AgSla1-D1-D2
Assay: as above
Procedure: as §1

Binder | SPOT peptide array binding signal intensity
PKMLPIPSKPTLFDL | ≤ 0

Target: AgSla1-D3
Assay: as above
Procedure: as §1

Binder | SPOT peptide array binding signal intensity
PKMLPIPSKPTLFDL | 5.5

Target: CaAbp1-D1
Assay: as above
Procedure: as §1

Binder | SPOT peptide array binding signal intensity
PKMLPIPSKPTLFDL | 434

Target: CaAbp1-D2
Assay: as above
Procedure: as §1

Binder | SPOT peptide array binding signal intensity
PKMLPIPSKPTLFDL | 459

Target: CaBbc1
Assay: as above
Procedure: as §1

Binder | SPOT peptide array binding signal intensity
PKMLPIPSKPTLFDL | 38.8

Target: CaBem1-D1
Assay: as above
Procedure: as §1

Binder | SPOT peptide array binding signal intensity
PKMLPIPSKPTLFDL | 95

Target: CaBzz1-D1
Assay: as above
Procedure: as §1

Binder | SPOT peptide array binding signal intensity
PKMLPIPSKPTLFDL | 362

Target: CaBzz1-D2
Assay: as above
Procedure: as §1

Binder | SPOT peptide array binding signal intensity
PKMLPIPSKPTLFDL | 146

Target: CaCyk3
Assay: as above
Procedure: as §1

Binder | SPOT peptide array binding signal intensity
PKMLPIPSKPTLFDL | 7

Target: CaFus1
Assay: as above
Procedure: as §1

Binder | SPOT peptide array binding signal intensity
PKMLPIPSKPTLFDL | 852

Target: CaHof1
Assay: as above
Procedure: as §1

Binder | SPOT peptide array binding signal intensity
PKMLPIPSKPTLFDL | ≤ 0

Target: CaHse1
Assay: as above
Procedure: as §1

Binder | SPOT peptide array binding signal intensity
PKMLPIPSKPTLFDL | 79

Target: CaLsb1
Assay: as above
Procedure: as §1

Binder | SPOT peptide array binding signal intensity
PKMLPIPSKPTLFDL | 2

Target: CaLsb4
Assay: as above
Procedure: as §1

Binder | SPOT peptide array binding signal intensity
PKMLPIPSKPTLFDL | 209

Target: CaMyo5
Assay: as above
Procedure: as §1

Binder | SPOT peptide array binding signal intensity
PKMLPIPSKPTLFDL | 89.5
